Composite z-score, composite Z-score and z-score data for 5 compounds are collected here from PubChem BioAssay.

Structures are written as SMILES. Calls of active or inactive are those of the source.

One experiment has as its target Albumin (Bos taurus) (UniProt P02769). The experiment in a line: compounds binding labelled BSA control protein – biochemical, small-molecule microarray, Alexa647 label, 635/667 nm fluorescence, artefact control for SMM control protein annotation, profiling panel (AID 1118).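 Further: score merges 667 nm emission intensity and signal-to-noise per printed compound spot.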 Particulars: BSA-A647 binding, fluorescence 635 nm, higher = more signal.
A short description of experiment [1]: probe aXIP binding to arrayed compounds – biochemical, NeuroSMM set, 635/667 nm fluorescence, primary screen (AID 1119).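 Further: probe is the protein aXip251-270 applied at 1 µg/mL to compound-printed slides; binding of probe to printed compounds measured as 667 nm fluorescence plus signal to noise.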 The conditions noted are these: small-molecule microarray, higher = more signal, called active from +8 up or from −8 down.
The nature of experiment [2]: probe aNOTCH3 binding on compound microarray – biochemical, small-molecule microarray, 635/667 nm fluorescence, primary screen (AID 1120).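 Further: probe is a biotin-tagged antibody raised against NOTCH3 rather than NOTCH3 protein; score merges spot fluorescence near 667 nm with spot signal to noise.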 The conditions noted are these: higher = more signal.
A short description of experiment [3]: probe aNOTCH2 binding on compound microarray – biochemical, small-molecule microarray, 635/667 nm fluorescence, primary screen (AID 1121).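 Further: score merges feature fluorescence read at 667 nm with its signal to noise.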 The conditions noted are these: higher = more signal.
Experiment [4] has as its target Carbonic anhydrase 2 (Homo sapiens) (UniProt P00918). The experiment can be described thus: compounds binding carbonic anhydrase 2 – biochemical, small-molecule microarray, Alexa647-labelled CAII, profiling panel (AID 1122). The conditions noted are these: CAII-A647 binding fluorescence, higher = more signal.
Experiment [5] in a line: COS7 lysate on small-molecule microarray, probe aHis, 635 nm (AID 1123).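 Further: z-score combines 667nm fluorescence intensity with signal-to-noise per printed compound spot.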 Particulars: COS7 cell lysate, fluorescence, higher = more signal.
The nature of experiment [6]: probe aLAP1 signal on lysate-treated microarray – cell lysate, small-molecule microarray, COS7 lysate, primary screen (AID 1124).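 Further: lysate comes from COS7 cells expressing LAP1 and is applied at 0.3 µg/mL; score merges spot fluorescence near 667 nm with signal-to-noise over triplicate slides.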 The conditions noted are these: probe aLAP1, fluorescence, higher = more signal.
Another experiment has as its system Sam68 (KHDRBS1). The experiment can be described thus: compounds binding KHDRBS1 protein – biochemical, small-molecule microarray, 635 nm fluorescence, primary screen (AID 1125).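 Further: score merges 667 nm channel intensity with signal to noise over triplicate slides.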 The conditions noted are these: higher = more signal.
The subject of experiment [7] is Chordin-like protein 2 (CHRDL2). The experiment can be described thus: compounds binding chordin-like 2 – biochemical, small-molecule microarray, 635 nm fluorescence, primary screen (AID 1126).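 Further: printed compound slides probed with Chrdl2 protein at 4 µg/mL for 1 h at 4 C; score merges 667 nm emission intensity with signal to noise over three replicate slides.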 Particulars: fluorescence 635 nm, higher = more signal.
Experiment [8] concerns the target Concanavalin-A (Canavalia ensiformis) (UniProt P02866). The experiment in a line: compounds binding concanavalin A lectin – biochemical, small-molecule microarray, Alexa647 label, 635 nm, artefact control for SMM control protein annotation, primary screen (AID 1127).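 Further: z combines 667 nm emission intensity with signal-to-noise across three replicate slides.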 Particulars: ConA-A647 binding fluorescence, higher = more signal.
Experiment [9] is described as follows: compounds binding Alexa647 anti-His antibody – biochemical, small-molecule microarray, 635 nm fluorescence, artefact control for SMM control protein annotation, primary screen (AID 1128).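 Further: score merges feature fluorescence with signal-to-noise for each printed compound spot.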 The conditions noted are these: higher = more signal.
Experiment [10] concerns Human papillomavirus type 1a E7 protein (residues 1-88). The experiment can be described thus: HPV1a E7 small-molecule binders, primary screen, biochemical, small-molecule microarray, residues 1-88, 635 nm (AID 1129). Particulars: small-molecule microarray binding, fluorescence 635 nm; higher = more signal.
Experiment [11] has as its target Focal adhesion kinase 1 (Homo sapiens) (UniProt Q05397). The experiment in a line: PTK2 protein binding on printed compound slides – biochemical, small-molecule microarray, 635/667 nm fluorescence, BSA, DTT, primary screen (AID 1130).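 Further: composite of spot emission at 667 nm and signal to noise over triplicate slides.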 The conditions noted are these: 635 nm fluorescence, higher = more signal.
The test system of experiment [12] is Fibrinogen (Alexa647-labelled). The experiment in a line: Alexa647-fibrinogen binding to printed small molecules – biochemical, small-molecule microarray, 635/667 nm fluorescence, artefact control for SMM control-protein annotation, profiling panel (AID 1131).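 Further: z-score merges 667 nm fluorescence with per-spot signal-to-noise over triplicate slides.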 The conditions noted are these: fibrinogen-A647 binding fluorescence, higher = more signal.
Experiment [13] concerns the target Follistatin (Homo sapiens) (UniProt P19883). The experiment in a line: FST protein binding to printed compounds – biochemical, small-molecule microarray, 635/667 nm fluorescence, primary screen (AID 1132). The conditions noted are these: 635 nm fluorescence, higher = more signal.
In experiment [14] the target is Fibroblast growth factor 2 (Homo sapiens) (UniProt P09038). The experiment in a line: basic fibroblast growth factor binding to printed compounds – biochemical, small-molecule microarray, 635/667 nm fluorescence, primary screen (AID 1133). Particulars: FGF2, fluorescence 635/667, higher = more signal.
The nature of experiment [15]: JC-1 mitochondrial potential readout, lung cancer cells – cell-based, A549, JC-1 fluorescence, basal, 24 h, 100 nL, profiling panel (AID 1138).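 Further: A549 lung adenocarcinoma cells under basal conditions with no added stimulus; test concentration not given here.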 Particulars: higher = more signal.
A further experiment deals with Lefty1. The experiment can be described thus: Lefty1 protein binding to printed compounds – biochemical, small-molecule microarray, 635/667 nm fluorescence, primary screen (AID 1139). Particulars: fluorescence 635/667, higher = more signal.
Experiment [16] has as its system wheat germ agglutinin (Triticum aestivum), Alexa647-labelled. The experiment can be described thus: Alexa647-WGA lectin binding to printed small molecules – biochemical, small-molecule microarray, 635/667 nm fluorescence, artefact control for SMM control-protein annotation, profiling panel (AID 1140).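 Further: score merges 667 nm feature emission with signal to noise over triplicate slides.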 The conditions noted are these: WGA-A647 binding, 635 nm fluorescence, higher = more signal.

Experiment [17] concerns the target Luciferin 4-monooxygenase (Photinus pyralis) (UniProt P08659). The experiment can be described thus: inhibition of purified Photinus pyralis luciferase – biochemical, luminescence, purified enzyme, 2006 set, primary screen (AID 1141).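 Further: cell-free assay with purified firefly luciferase at 100 ng per well in PBS; test concentration not given here.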 The conditions noted are these: purified firefly luciferase, SteadyGlo luminescence, 30 min; higher = more signal, called active from +8 up or from −8 down.

Sequence of Luciferin 4-monooxygenase (Photinus pyralis) (P08659 whole entry, looked up): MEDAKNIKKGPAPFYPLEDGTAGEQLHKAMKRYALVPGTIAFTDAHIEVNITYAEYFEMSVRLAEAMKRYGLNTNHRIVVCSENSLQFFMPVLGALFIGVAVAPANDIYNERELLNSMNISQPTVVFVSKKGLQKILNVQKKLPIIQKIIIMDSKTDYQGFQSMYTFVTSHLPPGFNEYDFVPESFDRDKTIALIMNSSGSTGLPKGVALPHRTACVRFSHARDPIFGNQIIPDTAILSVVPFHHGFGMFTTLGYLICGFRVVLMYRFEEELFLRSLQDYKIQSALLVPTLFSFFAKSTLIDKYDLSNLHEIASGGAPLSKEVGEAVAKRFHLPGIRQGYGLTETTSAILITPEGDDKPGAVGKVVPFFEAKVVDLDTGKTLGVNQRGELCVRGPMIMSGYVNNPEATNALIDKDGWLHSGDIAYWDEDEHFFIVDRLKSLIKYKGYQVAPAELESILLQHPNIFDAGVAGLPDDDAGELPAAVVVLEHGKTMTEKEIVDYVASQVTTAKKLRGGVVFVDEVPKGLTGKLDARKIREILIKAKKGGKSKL
Sequence of Follistatin (Homo sapiens) (P19883 whole entry, looked up): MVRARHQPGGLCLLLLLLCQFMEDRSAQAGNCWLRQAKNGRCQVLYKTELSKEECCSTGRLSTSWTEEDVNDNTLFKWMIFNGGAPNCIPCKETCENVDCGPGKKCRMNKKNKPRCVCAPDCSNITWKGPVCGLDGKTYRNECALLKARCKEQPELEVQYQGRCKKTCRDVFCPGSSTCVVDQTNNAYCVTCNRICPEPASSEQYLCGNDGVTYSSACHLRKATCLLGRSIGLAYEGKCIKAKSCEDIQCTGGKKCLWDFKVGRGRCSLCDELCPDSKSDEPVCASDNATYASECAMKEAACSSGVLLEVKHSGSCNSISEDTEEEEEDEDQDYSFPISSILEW
Sequence of Fibroblast growth factor 2 (Homo sapiens) (P09038 whole entry, looked up): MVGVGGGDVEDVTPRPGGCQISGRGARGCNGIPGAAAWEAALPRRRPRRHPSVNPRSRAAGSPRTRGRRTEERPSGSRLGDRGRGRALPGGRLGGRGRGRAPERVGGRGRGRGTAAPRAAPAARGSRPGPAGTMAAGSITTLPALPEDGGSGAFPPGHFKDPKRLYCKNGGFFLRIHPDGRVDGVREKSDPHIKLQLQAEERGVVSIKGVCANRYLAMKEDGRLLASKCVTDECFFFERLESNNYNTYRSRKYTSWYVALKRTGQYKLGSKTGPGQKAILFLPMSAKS
Sequence of Concanavalin-A (Canavalia ensiformis) (P02866 whole entry, looked up): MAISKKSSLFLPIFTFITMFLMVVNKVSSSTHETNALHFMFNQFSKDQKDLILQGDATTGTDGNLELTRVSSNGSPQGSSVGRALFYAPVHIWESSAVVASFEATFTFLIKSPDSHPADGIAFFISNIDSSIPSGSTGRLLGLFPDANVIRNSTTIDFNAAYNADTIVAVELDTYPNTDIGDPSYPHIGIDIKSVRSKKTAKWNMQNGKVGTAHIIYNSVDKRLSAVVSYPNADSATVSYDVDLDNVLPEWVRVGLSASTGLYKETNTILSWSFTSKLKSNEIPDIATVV
Sequence of Focal adhesion kinase 1 (Homo sapiens) (Q05397 whole entry, looked up): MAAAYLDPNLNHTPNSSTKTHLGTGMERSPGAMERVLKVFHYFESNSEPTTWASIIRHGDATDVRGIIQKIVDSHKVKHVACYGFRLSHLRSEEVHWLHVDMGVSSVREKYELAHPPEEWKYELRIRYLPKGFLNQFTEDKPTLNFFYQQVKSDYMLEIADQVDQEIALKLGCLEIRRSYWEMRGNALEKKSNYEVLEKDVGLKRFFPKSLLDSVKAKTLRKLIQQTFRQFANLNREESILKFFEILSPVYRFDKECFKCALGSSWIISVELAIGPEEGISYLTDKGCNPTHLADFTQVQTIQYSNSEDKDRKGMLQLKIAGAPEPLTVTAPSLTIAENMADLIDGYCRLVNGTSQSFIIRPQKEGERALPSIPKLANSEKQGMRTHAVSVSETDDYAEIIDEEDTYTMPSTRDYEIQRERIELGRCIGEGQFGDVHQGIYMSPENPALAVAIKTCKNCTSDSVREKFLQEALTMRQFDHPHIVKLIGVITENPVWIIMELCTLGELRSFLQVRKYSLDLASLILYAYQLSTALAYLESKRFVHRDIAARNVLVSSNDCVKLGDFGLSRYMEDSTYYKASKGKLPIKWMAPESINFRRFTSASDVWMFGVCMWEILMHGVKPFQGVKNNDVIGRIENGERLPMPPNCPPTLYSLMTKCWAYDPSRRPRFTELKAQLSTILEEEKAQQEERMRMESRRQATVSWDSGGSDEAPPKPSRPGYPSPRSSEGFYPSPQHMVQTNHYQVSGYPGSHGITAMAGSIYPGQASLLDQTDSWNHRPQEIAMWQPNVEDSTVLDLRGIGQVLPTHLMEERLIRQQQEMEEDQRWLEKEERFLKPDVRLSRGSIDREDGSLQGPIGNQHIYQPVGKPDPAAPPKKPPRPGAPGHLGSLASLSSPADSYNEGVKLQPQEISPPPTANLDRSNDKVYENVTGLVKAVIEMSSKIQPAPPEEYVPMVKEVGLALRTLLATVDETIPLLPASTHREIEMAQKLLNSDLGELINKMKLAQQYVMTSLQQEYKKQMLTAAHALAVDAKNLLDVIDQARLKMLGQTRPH
Sequence of Albumin (Bos taurus) (P02769 whole entry, looked up): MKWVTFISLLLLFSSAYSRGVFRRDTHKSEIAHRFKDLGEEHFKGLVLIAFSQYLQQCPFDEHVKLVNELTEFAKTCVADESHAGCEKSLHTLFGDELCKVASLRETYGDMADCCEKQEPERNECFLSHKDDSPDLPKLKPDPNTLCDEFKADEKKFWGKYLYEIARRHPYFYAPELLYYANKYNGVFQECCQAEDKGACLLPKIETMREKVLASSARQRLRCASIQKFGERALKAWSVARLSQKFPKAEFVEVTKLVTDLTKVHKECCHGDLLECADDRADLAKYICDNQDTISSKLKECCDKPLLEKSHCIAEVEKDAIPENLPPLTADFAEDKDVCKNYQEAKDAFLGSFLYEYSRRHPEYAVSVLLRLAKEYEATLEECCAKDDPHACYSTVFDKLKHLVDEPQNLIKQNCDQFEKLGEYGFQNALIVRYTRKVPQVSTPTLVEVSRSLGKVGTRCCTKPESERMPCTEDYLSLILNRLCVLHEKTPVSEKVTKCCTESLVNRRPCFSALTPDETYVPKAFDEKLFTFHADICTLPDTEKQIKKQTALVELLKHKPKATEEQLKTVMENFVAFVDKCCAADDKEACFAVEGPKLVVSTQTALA

`Cc1ccc(S[C@]2(C(=O)O)CC(=O)N(Cc3cc(C(F)(F)F)cc(C(F)(F)F)c3)[C@@H]2c2ccc(CO)cc2)cc1`: the composite z-score is -1.78 in the experiment with Albumin (Bos taurus); -0.512 in experiment [2]; -0.154 in experiment [3]; 0.65 in experiment [4]; 1.23 in experiment [5]; 0.549 in experiment [6]. In addition, the composite z-score in the experiment with Sam68 (KHDRBS1) is -0.25; in experiment [7] it was -2.37; in experiment [8], -1.24; in experiment [9] it was -1.45; in experiment [10] it was -0.889; in experiment [11] it was -0.194. In addition, the composite z-score in experiment [12] is -0.84; in experiment [13], -1.22; in experiment [14], -0.897; in the experiment with Lefty1, -1.66; in experiment [16], -1.31. For the same compound, the composite Z-score in experiment [1] was -0.483 (inactive). In addition, the z-score was -0.389 in experiment [15] and -0.0278 (inactive) in experiment [17].
With `CCOC(=O)C[C@H]1[C@H](OC(=O)Cc2ccc3c(c2)OCO3)[C@@H](NC(=O)CC(C)C)c2cc(OCCCO)ccc2N1C(=O)Cc1ccc(OC)cc1`, the composite z-score is 0.779 with Albumin (Bos taurus); -0.0328 in [2]; -0.0288 in [3]; 0.0138 in experiment [4]; 0.775 in [5]; 0.166 in experiment [6]. Further, the composite z-score with Sam68 (KHDRBS1) was 0.282; in [7], -0.226; in experiment [8] it was -0.622; in experiment [9], -0.114; in experiment [10], 0.0383; in experiment [11], -0.224. The composite z-score is 0.641 in [12]; -0.123 in experiment [13]; 0.11 in [14]; -0.194 in the experiment with Lefty1; 0.62 in experiment [16]. Further, in [1], the composite Z-score was -0.867 (inactive). Further, the z-score in experiment [15] was 0.903; in [17], -1.91 (inactive).
With `[N-]=[N+]=Nc1ccccc1[C@H]1OC(c2ccc(OCCCO)cc2)=N[C@@]1(CCS(=O)(=O)c1ccccc1)C(=O)NCCN1CCOCC1`, the composite z-score in the experiment with Albumin (Bos taurus) worked out at 0.189; in experiment [2], 0.189; in experiment [3] it was 0.069; in [4], 0.449; in experiment [5], 1.72; in experiment [6], 0.503. Also, the composite z-score with Sam68 (KHDRBS1) was found to be 1.31; in experiment [7] it was 0.577; in [8] it was 0.923; in experiment [9] it was 1.51; in experiment [10], 1.26; in [11], 0.56. Besides, the composite z-score worked out at 0.938 in [12]; 1.34 in [13]; 0.471 in experiment [14]; 0.619 in the experiment with Lefty1; 0.821 in experiment [16]. In addition, the composite Z-score in experiment [1] is -0.363 (inactive). In addition, the z-score in experiment [15] was 0.162; in experiment [17], -6.93 (inactive).
Turning to `O=C1OCCC=C[C@H]2OC34C=CCN(Cn5nnc6ccccc65)C(=O)[C@H]3N(CCCCCCO)C(=O)[C@@H]4C12` (stereo not given in full), the composite z-score with Albumin (Bos taurus) is -0.587; in experiment [2] it was -0.429; in experiment [3], -0.0532; in [4], 0.875; in [5], -0.591; in experiment [6], 0.755. Also, the composite z-score in the experiment on Sam68 (KHDRBS1) is -0.365; in experiment [7], -1.31; in experiment [8], -0.718; in experiment [9], -0.832; in experiment [10], -0.48; in experiment [11] it was -0.235. Moreover, the composite z-score was -0.907 in [12]; -1.29 in experiment [13]; -1.24 in experiment [14]; -1.28 with Lefty1; -1.07 in experiment [16]. In experiment [1], the composite Z-score was 0.688 (inactive). Also, the z-score in [15] is 0.324; in experiment [17], -0.718 (inactive).
Regarding `C=CCOC(=O)[C@H]1[C@@H]2C(=O)O[C@@H](c3ccccc3)[C@@H](c3ccccc3)N2[C@@H](c2ccc(OCCOC(=O)[C@@H]3C[C@@H]4C(=O)N[C@@H](CCCCN(C)C)C(=O)N4[C@@H]3c3ccc(O)cc3)cc2)[C@]12C(=O)Nc1ccccc12`, the composite z-score is -0.568 with Albumin (Bos taurus); 0.137 in experiment [2]; 0.0002 in experiment [3]; 0.297 in experiment [4]; 2.58 in [5]; 0.949 in experiment [6]. For the same compound, the composite z-score with Sam68 (KHDRBS1) amounted to 1.31; in experiment [7], 1.44; in experiment [8], 1.14; in [9] it was 1.57; in experiment [10], 1.14; in [11], 0.0515. Further, the composite z-score in experiment [12] was determined as 0.503; in [13] it was 1.38; in experiment [14], 1.48; in the experiment on Lefty1 it was 1.54; in [16], 0.382. Also, the composite Z-score in [1] is 0.685 (inactive). The z-score in experiment [15] was -1.49; in [17], -3.27 (inactive).
